# The full ranking holds about 8,300 sequences; the median of “log2 fold change of degron read counts, EGFP-low vs EGFP+ sorted cells (limma voom), compound-induced degradation” is about -1.1, and the highest 2% start at about 3.2. The sample as a whole holds a higher share of the highest values than the screen did.
# T1: CRBN, Q96SW2
# T1 chain: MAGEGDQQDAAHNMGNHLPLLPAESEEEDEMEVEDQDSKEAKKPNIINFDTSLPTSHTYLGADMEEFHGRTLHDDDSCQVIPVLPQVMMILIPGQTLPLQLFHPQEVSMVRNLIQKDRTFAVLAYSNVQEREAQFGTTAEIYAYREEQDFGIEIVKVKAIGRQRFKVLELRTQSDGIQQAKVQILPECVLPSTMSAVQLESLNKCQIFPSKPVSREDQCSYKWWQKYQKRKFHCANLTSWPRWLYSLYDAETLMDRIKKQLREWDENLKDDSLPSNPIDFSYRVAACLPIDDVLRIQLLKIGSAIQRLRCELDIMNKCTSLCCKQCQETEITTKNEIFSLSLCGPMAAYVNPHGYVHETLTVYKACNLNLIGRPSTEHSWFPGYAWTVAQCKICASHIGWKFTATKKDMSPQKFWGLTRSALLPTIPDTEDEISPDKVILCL
# Target: T1, CRBN, Q96SW2
# Test: log2 fold change of degron read counts, EGFP-low vs EGFP+ sorted cells (limma voom), compound-induced degradation; higher = more compound-induced degradation of the degron-EGFP fusion; degrons are variants of IKZF1/3 zinc finger 2; compound dose not given here
# Conditions: Jurkat, 18 h
# [1] = compound: compound 19 (5-tert-butyl-thalidomide)
# [2] = compound: compound 22 (5-morpholino-thalidomide)
# [3] = compound: compound 33 (diphenyl IMiD analogue)
# 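Further: pooled lentiviral library of zinc finger degron-EGFP fusions in mCherry-positive Jurkat cells, FACS-sorted after compound exposure, with degron abundance counted by next-generation sequencing.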
Sequence,log2 fold change of degron read counts [1],log2 fold change of degron read counts [2],log2 fold change of degron read counts [3],log2 fold change of degron read counts (compound: thalidomide)
"FYCPICGHCFTQKGNLLRHIKL [46F_47Y_49P_50I_52G_53H_54C_55F_67L_, Q9UKT9]",-1.24,-1.33,-0.382,-1.61
"FECPVCGANFTQKGNLLRHIKL [46F_47E_49P_50V_52G_53A_54N_55F_67L_, Q9UKT9]",-0.535,-0.523,2.7,3.16
"FSCPVCGANFTQKGNLLRHIKL [46F_47S_49P_50V_52G_53A_54N_55F_67L_, Q9UKT9]",1.92,1.29,1.78,0.865
"FMCPVCGANFTQKGNLLRHIKL [46F_47M_49P_50V_52G_53A_54N_55F_67L_, Q9UKT9]",-0.564,1.22,2.92,1.69
"FVCPVCGANFTQKGNLLRHIKL [46F_47V_49P_50V_52G_53A_54N_55F_67L_, Q9UKT9]",-0.407,2.43,1.69,2.77
"FWCNICGANFTQKGNLLRHIKL [46F_47W_49N_50I_52G_53A_54N_55F_67L_, Q9UKT9]",2.27,3.62,1.88,0.44
"FECNICGANFTQKGNLLRHIKL [46F_47E_49N_50I_52G_53A_54N_55F_67L_, Q9UKT9]",-1.93,-1.27,1.75,2.22
"FWCPVCGANFTQKGNLLRHIKL [46F_47W_49P_50V_52G_53A_54N_55F_67L_, Q9UKT9]",3.05,3.85,2.12,1.69
"FYCPVCGANFTQKGNLLRHIKL [46F_47Y_49P_50V_52G_53A_54N_55F_67L_, Q9UKT9]",2.82,3.69,2.32,1.3
"FLCPVCGANFTQKGNLLRHIKL [46F_47L_49P_50V_52G_53A_54N_55F_67L_, Q9UKT9]",-0.132,0.243,1.67,1.54
"FYCNICGANFTQKGNLLRHIKL [46F_47Y_49N_50I_52G_53A_54N_55F_67L_, Q9UKT9]",1.69,2.89,1.33,0.00754
"FNCPVCGANFTQKGNLLRHIKL [46F_47N_49P_50V_52G_53A_54N_55F_67L_, Q9UKT9]",1.79,0.637,0.771,0.306
"FQCPVCGANFTQKGNLLRHIKL [46F_47Q_49P_50V_52G_53A_54N_55F_67L_, Q9UKT9]",0.19,2.02,1.9,3.48
"FKCDVCGADFTQKGNLLRHIKL [46F_47K_49D_50V_52G_53A_54D_55F_67L_, Q9UKT9]",-2.97,-3.35,-3.54,-2.81
"FFCEICGRYFTQKGNLLRHIKL [46F_47F_49E_50I_52G_53R_54Y_55F_67L_, Q9UKT9]",0.941,0.578,-0.864,-0.888
"FKCNQCGRGFTQKGNLLRHIKL [46F_47K_49N_50Q_52G_53R_54G_55F_67L_, Q9UKT9]",-2.31,-2.82,-2.99,-2.64
"FSCDQCGAAFTQKGNLLRHIKL [46F_47S_49D_50Q_52G_53A_54A_55F_67L_, Q9UKT9]",-0.624,-1.35,0.123,-2.08
"FSCDICGAQFTQKGNLLRHIKL [46F_47S_49D_50I_52G_53A_54Q_55F_67L_, Q9UKT9]",1.74,1.52,0.198,0.0774

# From the supplement of paper PMC12645437, “Orthogonal IMiD-Degron Pairs Induce Selective Protein Degradation in Cells” (ACS Chemical Biology, 2025)
